Reference: PubChem BioAssay (NCATS)
Results filed as inconclusive are left out. Where a call stands in place of a potency, no number is given. Activity calls are given as the source filed them. Calls come from the whole dose curve; as a rule, active = well fitted cell-killing curve with a large enough effect; inconclusive = small, poorly fitted or top-dose-only effect; inactive = flat fitted curve, though single readings scatter.
Potency is the fitted concentration of half-maximal effect.

Experiment: qHTS of pediatric cancer cell lines to identify multiple opportunities for drug repurposing: Confirmatory screen for SK-N-SH cells (AID 1347129);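 note: cells exposed to compound for 48 h before viability read; nearly all actives have a fitted effect of over 60% in size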
Conditions: SK-N-SH neuroblastoma cell viability; series mostly up to 46.1 µM
Procedure, shortened: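 Cells (500-1,000/well) rested 5 h, then received compounds for 48 h; metabolically active cells were measured by CellTiter-Glo luminescence. Final concentrations spanned up to 46 µM (MIPE, 11-point) or 0.59 nM-46 µM (NPC, 8-point) in primary screens, 11-point in follow-ups.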
For `O=C(O)C[C@H](O)C[C@H](O)C=Cc1c(C2CC2)nc2ccccc2c1-c1ccc(F)cc1`, the Potency was 1320 nM (active). With `CN(C)c1ccc(C(=O)NCCCCCCC(=O)NO)cc1` the Potency was 2350 nM (active). For `C[N+](C)([O-])CCNc1ccc(NCC[N+](C)(C)[O-])c2c1C(=O)c1c(O)ccc(O)c1C2=O`, the Potency was “inactive”. In the case of `Cc1cc(Nc2ncc3c(n2)N(C)C(=O)N(c2cc(NC(=O)c4cccc(C(F)(F)F)c4)ccc2C)C3)n(C)n1`, the Potency is reported as 332 nM (active). For `CC(=O)N1CCN(c2ccc(OCc3nn(C)c(C)c3-c3cccc4c(CCCOc5cccc6ccccc56)c(C(=O)O)n(Cc5cccnc5)c34)cc2)CC1`, the Potency was “inactive”. With `CC(=O)[C@]1(O)Cc2c(O)c3c(c(O)c2[C@@H](O[C@H]2C[C@H](N)[C@@H](O)[C@H](C)O2)C1)C(=O)c1ccccc1C3=O` the Potency was 209 nM (active). For `CN[C@H]1[C@@H](O)[C@@H]2O[C@@H]3O[C@H](C)CC(=O)[C@]3(O)O[C@@H]2[C@@H](NC)[C@H]1O`, the Potency was “inactive”. With `O=C(NCc1ccccc1)[C@H](Cc1ccccc1)NC(=O)[C@@H]1O[C@@H]1C(=O)NCCc1ccc(O)cc1` the Potency was “inactive”. In the case of `COc1ccc(C(C)=O)c(O)c1`, the Potency is reported as “inactive”. With `CC(=O)SCC(Cc1ccccc1)C(=O)NCC(=O)OCc1ccccc1` (configuration not stated) the Potency was “inactive”. With `Cc1nc(NC(=O)N2CCC[C@@H]2C(N)=O)sc1-c1ccnc(C(C)(C)C(F)(F)F)c1` the Potency was 11800 nM (active). With `COc1cccc2c1C(=O)c1c(O)c3c(c(O)c1C2=O)C[C@@](O)(C(=O)CO)C[C@H]3O[C@H]1C[C@H](N)[C@H](O)[C@H](C)O1` the Potency was 590 nM (active).
